Shown are actives, neighbours in structure and some others; about 4.6% of the full set was active somewhere.
NALP3 yeast inh: inhibitors of NALP3 inflammasome in yeast. inhibition, % at 10 µM. Yeast reconstituted NLRP3/ASC/caspase-1, beta-gal luminescence, 24 h. AID 2825. hit rate 0.39% among 330,000;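 active means inhibition of 50% or more; inactive means inhibition below 50%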;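 further: plate controls were induced DMSO wells for no effect and uninduced yeast grown without galactose for full effect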
PfHsp90 yeast 2: inhibits growth of yeast expressing Plasmodium falciparum Hsp90; S. cerevisiae expressing PfHsp90, BacTiter-Glo ATP, 48 h; yeast lacking PDR1 and PDR3 efflux regulators; inhibition, % at 9.4 µM; hit rate 0.32% among 310,000; AID 504621;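 active means every replicate shows inhibition above about 80%, whatever the replicate mean, limit read from the data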;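 further: 0% = DMSO neutral controls and 100% = 20 µM radicicol positive controls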
tim10-1 inh: growth inhibitors of tim10-1 mutant yeast. S. cerevisiae tim10-1 ts strain growth, BacTiter-Glo, 24 h. inhibition, % at 20 µM. hit rate 2.2% among 330,000. AID 463190;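 active means inhibition of at least 40%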;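 further: mutant grown at 25 °C; 0% = DMSO wells with yeast and 100% = wells holding no yeast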
SKKanGAS inh: blocks kanamycin growth of S. pyogenes SKKanGAS strain; AID 1662; BacTiter-Glo, 6 h; hit rate 1.3% among 300,000; inhibition, % at 7.5 µM;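 active means mean replicate score, as percent of positive control median, at least 50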;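 further: strain carries kanamycin resistance gene driven by streptokinase promoter and grows in 40 µg/ml kanamycin; loss of luminescence reflects streptokinase promoter inhibition or plain growth inhibition; 0% = median of DMSO wells and 100% = positive control at its reference dose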
tim23-1 inh: inhibits growth of tim23-1 mutant yeast. S. cerevisiae tim23-1 growth, BacTiter-Glo luminescence, 24 h. inhibition, % at 20 µM. hit rate 1.3% among 330,000;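 active means growth inhibition of the mutant yeast at or above 50%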;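 further: temperature-sensitive mutant grown at 25 °C; plate controls were DMSO-treated mutant yeast for no effect and medium wells lacking yeast for full effect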
TIM10 inh: TIM10 yeast growth inhibition | S. cerevisiae TIM10 strain growth, BacTiter-Glo luminescence, 24 h | hit rate 1.4% among 330,000 | AID 463195 | inhibition, % at 10 µM;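 active means inhibition of 40% or more at the single tested concentration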;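 further: wild-type TIM10 isogenic control strain grown at permissive 25 °C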
* marks the source's active call; other numbers are inactive results.

Screening O=C(NNC1=Nc2cccc3cccc1c23)c1ccc(Br)cc1 returned PfHsp90 yeast 2 28 and SKKanGAS inh 114*.
Screening COc1cc(NC(=O)C(=O)NNC(=O)C2CCCCC2)c(OC)cc1Cl returned NALP3 yeast inh 11, PfHsp90 yeast 2 -33, tim10-1 inh -1, SKKanGAS inh 7, tim23-1 inh -5 and TIM10 inh -7.
Screening Cn1cc(CN2CCCC(C(=O)Nc3ccc(-c4cccc(F)c4)cc3)C2)cn1 (centres undefined) returned NALP3 yeast inh 0, PfHsp90 yeast 2 2, tim10-1 inh 13, SKKanGAS inh 0, tim23-1 inh 18 and TIM10 inh 14.
For COc1cc(OC)c(NC(=O)c2sc3ncn(CC(=O)N4CCN(c5ccccn5)CC4)c(=O)c3c2C)cc1Cl the results were NALP3 yeast inh 14, PfHsp90 yeast 2 -5, tim10-1 inh -12, SKKanGAS inh 50*, tim23-1 inh -19 and TIM10 inh -6.
Screening COCCN1C(=O)C(C(=O)OC)CC2=C1CC(C)(C)CC2=O (centres undefined) returned PfHsp90 yeast 2 -17.
Screening Cc1cc(-c2cc(-c3ccc(Cl)cc3)nc(N)c2C#N)co1 returned NALP3 yeast inh 15, PfHsp90 yeast 2 122*, tim10-1 inh 25, SKKanGAS inh 17, tim23-1 inh 33 and TIM10 inh 29.
Screening CC(C)c1nc(N2CCCC2)c(C#N)c2c1CCCC2 returned NALP3 yeast inh 19, PfHsp90 yeast 2 3, tim10-1 inh -8, SKKanGAS inh 93*, tim23-1 inh 1 and TIM10 inh -14.
Screening Cc1ccc(S(=O)(=O)/N=C2\C=C(Nc3cccc(C(=O)O)c3)C(=O)c3ccccc32)cc1 returned NALP3 yeast inh 22, PfHsp90 yeast 2 23, tim10-1 inh 18, SKKanGAS inh 87*, tim23-1 inh 32 and TIM10 inh 18.
Screening O=C(Nc1nc2cc3c(cc2s1)OCO3)C1CC1 returned NALP3 yeast inh 16, PfHsp90 yeast 2 9, tim10-1 inh 4, SKKanGAS inh -11, tim23-1 inh 5 and TIM10 inh 6.
`O=C(c1ccccc1)c1cc2ccc(O)cc2oc1=O` gave NALP3 yeast inh 10, PfHsp90 yeast 2 53, tim10-1 inh 40, SKKanGAS inh 62*, tim23-1 inh 41 and TIM10 inh 29.
O=C1CCC(/C=C/c2ccccc2)=NN1Cc1ccc(Cl)c(Cl)c1 was read as NALP3 yeast inh 29, PfHsp90 yeast 2 -32, tim10-1 inh -22, SKKanGAS inh 53*, tim23-1 inh -9 and TIM10 inh -65.
For Cc1nn(-c2ccccc2)c(Cl)c1/C=N/O the results were NALP3 yeast inh 30, PfHsp90 yeast 2 6, tim10-1 inh 16, SKKanGAS inh 4, tim23-1 inh 16 and TIM10 inh 8.
Screening CCOC(=O)c1sc2ncnc(N3CCN(c4ccc(OC)cc4)CC3)c2c1C returned NALP3 yeast inh 17, PfHsp90 yeast 2 -19, tim10-1 inh 11, SKKanGAS inh 69*, tim23-1 inh 14 and TIM10 inh 17.
Screening O=C(NNC(=O)c1cccnc1SCc1cccc([N+](=O)[O-])c1)c1ccccn1 returned NALP3 yeast inh -4, PfHsp90 yeast 2 -8, tim10-1 inh 24, SKKanGAS inh 75*, tim23-1 inh 41 and TIM10 inh 22.
COc1ccc(-c2cc(C(F)(F)F)n3nc(C(=O)Nc4c(C)n(C)n(-c5ccccc5)c4=O)cc3n2)cc1 was read as PfHsp90 yeast 2 5.
For Nc1[nH]n2c(=O)c3c(nc2c1N=Nc1ccccc1)CCCC3 the results were NALP3 yeast inh 17, PfHsp90 yeast 2 -4, tim10-1 inh 19, SKKanGAS inh 2, tim23-1 inh 17 and TIM10 inh 9.
CCC(CC)COC(=O)C1=C(C)NC(=O)NC1c1ccc2c(c1)OCO2 (centres undefined) was read as NALP3 yeast inh 5, PfHsp90 yeast 2 -15, tim10-1 inh -16, SKKanGAS inh 0, tim23-1 inh 8 and TIM10 inh -12.
For CC(/C=C/C=C/c1ccccc1)=N/NC(=O)c1ccc2c(c1)OCCO2 the results were NALP3 yeast inh 1, PfHsp90 yeast 2 -11, tim10-1 inh 1, SKKanGAS inh 61*, tim23-1 inh 6 and TIM10 inh 7.
Screening CC1(C)OC(=O)C(=CNNc2c(Cl)cc(Cl)cc2Cl)C(=O)O1 returned NALP3 yeast inh -16, PfHsp90 yeast 2 12, tim10-1 inh 5, SKKanGAS inh -3, tim23-1 inh 13 and TIM10 inh 23.
`O=C(N/N=C/c1ccc(-c2ccc(Cl)c(C(=O)O)c2)o1)c1cc2c(ccc3ccccc32)o1` gave NALP3 yeast inh 11, PfHsp90 yeast 2 -29, tim10-1 inh -2, SKKanGAS inh 61*, tim23-1 inh -14 and TIM10 inh 3.
For O=C(Cc1csc(NC(=O)Nc2ccc(Cl)cc2)n1)NCc1cccnc1 the results were NALP3 yeast inh 8, PfHsp90 yeast 2 5, tim10-1 inh 2, SKKanGAS inh 48, tim23-1 inh 5 and TIM10 inh -1.
For CCCCCC(=O)N(O)C1CC(=O)N(c2ccccc2)C1=O (centres undefined) the results were NALP3 yeast inh -4, PfHsp90 yeast 2 105*, tim10-1 inh 26, SKKanGAS inh 3, tim23-1 inh 19 and TIM10 inh 18.
Screening COCc1cc(=O)[nH]c(Nc2nc(C)c3cc(OC)ccc3n2)n1 returned NALP3 yeast inh 21, tim10-1 inh -7, SKKanGAS inh 5, tim23-1 inh 15 and TIM10 inh 22.
For COc1ccc2sc(-c3ccccc3OC)c(-c3ccc(O)cc3)c2c1 the results were NALP3 yeast inh 26, PfHsp90 yeast 2 107*, tim10-1 inh 23, tim23-1 inh 45 and TIM10 inh 18.
`Cc1cc(SCC(=O)N/N=C/c2ccc(O)cc2O)c(C)cc1Br` gave NALP3 yeast inh 16, PfHsp90 yeast 2 19, tim10-1 inh 19, SKKanGAS inh 79*, tim23-1 inh 46 and TIM10 inh 36.
`CCOc1cccc(CN(C)CC2CCCN(CCc3ccc(Cl)cc3)C2)c1O` (centres undefined) gave NALP3 yeast inh 31, PfHsp90 yeast 2 8, tim10-1 inh -78, SKKanGAS inh 6, tim23-1 inh -98 and TIM10 inh -234.
`COc1cccc(C(=O)OCC(=O)c2c(N)n(C)c(=O)n(C)c2=O)c1` gave NALP3 yeast inh 6, PfHsp90 yeast 2 7, tim10-1 inh 20, tim23-1 inh 12 and TIM10 inh -2.
Screening Cc1c(Cl)cccc1Nc1nc(N)nc(CN2CCc3ccccc3C2)n1 returned NALP3 yeast inh 15, PfHsp90 yeast 2 -11, tim10-1 inh 25, SKKanGAS inh 80*, tim23-1 inh -22 and TIM10 inh 8.
For O=C(Nc1ccc(Cl)cc1)N1CCN(c2ccc3nnc(-c4ccc(F)cc4)n3n2)CC1 the results were NALP3 yeast inh 24, PfHsp90 yeast 2 3, tim10-1 inh 10, SKKanGAS inh 63*, tim23-1 inh 8 and TIM10 inh 8.
